# Screening data deposited in PubChem BioAssay by National Center for Advancing Translational Sciences (NCATS).
# DT40 TDP1 no CPT: qHTS for Inhibitors of human tyrosyl-DNA phosphodiesterase 1 (TDP1): qHTS in cells in absence of CPT; DT40 Tdp1-/- hTDP1 cells, no CPT, ATP luminescence, 48 h; Potency, µM (top dose mostly 46.2 µM), without a hit: at the highest dose activity change, negative = growth inhibition, most hits filed as inhibitors; hit rate 15% among 420,000; AID 686978, 2013; further: nearly all actives have a fitted effect of over 55% in size
#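 Growth kinetics read by CellTiter-Glo luminescence after ≥48 hr at 37 °C. Cells: DT40 Tdp1-/- stably carrying human TDP1, 400 per well, compound exposure in the absence of CPT (DMSO vehicle).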
# TDP1 inh: blocks human tyrosyl-DNA phosphodiesterase 1; Q9NUW8; recombinant TDP1, AlphaScreen DNA substrate cleavage; Potency, µM (doses to about 130 µM), inactives show at the top dose activity change, negative = inhibition, hits mostly inhibitors; hit rate 0.28% among 350,000; further: nearly all actives have a fitted effect of over 40% in size
#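 Steps: enzyme plus compound, 15 min RT; add biotin/phosphotyrosine-FITC oligonucleotide (15 nM final), react 5 min; add donor/acceptor beads (10 ug/ml final), 10 min; read AlphaScreen. Tdp1 at 1 nM final.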
# PLK1 PBD inh: PLK1 (human) polo-box domain binding inhibition. P53350. Plk1 PBD binding of FITC phosphopeptide, fluorescence polarization. Potency, µM, for the others: max response, negative = inhibition, actives largely listed as inhibitors. hit rate 2.8% among 360,000; further: series mostly up to about 57 µM; nearly all actives have a fitted effect of over 65% in size
# Target sequence (P53350 whole entry, looked up, the tested form may be a part): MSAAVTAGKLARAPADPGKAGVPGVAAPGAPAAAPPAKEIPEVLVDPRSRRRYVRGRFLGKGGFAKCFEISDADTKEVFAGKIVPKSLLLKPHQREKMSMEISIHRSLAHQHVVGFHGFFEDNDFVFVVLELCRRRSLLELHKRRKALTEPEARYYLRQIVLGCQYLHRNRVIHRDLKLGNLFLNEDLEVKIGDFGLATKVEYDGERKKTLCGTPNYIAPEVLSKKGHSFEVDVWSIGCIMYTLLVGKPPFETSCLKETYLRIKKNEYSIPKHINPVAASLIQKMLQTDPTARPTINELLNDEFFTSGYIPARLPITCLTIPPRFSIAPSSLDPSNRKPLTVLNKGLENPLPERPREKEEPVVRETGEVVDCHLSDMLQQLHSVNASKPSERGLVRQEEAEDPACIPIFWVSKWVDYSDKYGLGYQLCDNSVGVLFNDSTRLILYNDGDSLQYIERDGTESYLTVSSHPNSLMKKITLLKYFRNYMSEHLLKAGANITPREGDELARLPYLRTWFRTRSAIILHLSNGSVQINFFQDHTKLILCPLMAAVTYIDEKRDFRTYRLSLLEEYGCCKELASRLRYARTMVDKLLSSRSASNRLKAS
# GCN5L2 inh: inhibitors of human GCN5L2 histone acetyltransferase; GCN5L2 HAT assay, ThioGlo1 CoA-SH fluorescence; Q92830; Potency, µM (highest dose often 58.9 µM), inactives show top-dose activity change, negative = inhibition, actives largely listed as inhibitors; hit rate 0.21% among 390,000
#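 Compounds, pin-transferred from DMSO stocks, meet 20nM GCN5L2 for 15 min before the reaction begins with H3(1-25) peptide (75uM) and acetyl-CoA (70uM). Thiol-reactive ThioGlo1 reports CoA release over 20 min at room temperature.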
# VDR inhibitor: blocks the human vitamin D receptor; P11473; VDR-SRC2-3 peptide fluorescence polarization, 2 h; Potency, µM, inactives show max response, negative = inhibition, usual class: inhibitors; hit rate 0.93% among 400,000; AID 504847
#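 Inhibition of the VDR/SRC2-3 peptide interaction is quantified by fluorescence polarization. Compounds (23 nl, pintool) incubate with the reagents for 2 hours at ambient room temperature.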
# DT40 TDP1 CPT: growth inhibition of DT40 Tdp1-/-;hTDP1 cells with camptothecin (screen for TDP1 inhibitors); chicken DT40 Tdp1-/-;hTDP1 cells + 20 nM CPT, ATP luminescence, 48 h; hit rate 12% among 420,000; AID 686979; Potency, µM (doses to about 46.2 µM), for the others: top-dose activity change, negative = growth inhibition, hits mostly inhibitors; further: nearly all actives have a fitted effect of over 55% in size
#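 Cell growth measured by CellTiter-Glo luminescence after a minimum 48 h, 37 C compound exposure with 20 nM CPT in Tdp1-knockout DT40 cells stably expressing hTDP1, seeded 400/well; qHTS titration format.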
# The depositor's hits bear a star; ? = inconclusive; / = not tested or not shown; [ ] = remark or other dose. A selection: hits, their analogues and other compounds. The true share with any hit is near 18%. The call rests on the fitted dose curve; in most records, active means well fitted curve in the direction sought with a large enough effect; inconclusive means small, poorly fitted or top-dose-only effect, or another doubt; inactive means no such curve, though single readings can be large; an effect the other way counts as inactive or inconclusive. On the % scale 0 is the no-effect control and ±100 the full control effect; potency means the concentration at half of the fitted maximal effect.
SMILES,DT40 TDP1 no CPT,TDP1 inh,PLK1 PBD inh,GCN5L2 inh,VDR inhibitor,DT40 TDP1 CPT
CN(CC(=O)NCc1ccco1)CC(=O)Nc1cc(S(C)(=O)=O)ccc1Cl,-2%,1%,4%,-7%,-6%,0%
Cn1ncc2c(Nc3cccc(Cl)c3)nc(Nc3cccc(Cl)c3)nc21,12µM*,0%,3%,-1%,18%,16µM*
Cc1ccc(-c2c(C(=O)NNC(=S)NCC3CCCO3)csc2C)cc1 (centres undefined),0.46µM*,10%,-4%,-3%,-6%,?
COc1ccc(CCNC(=O)c2[nH]c(C)c(C(C)=O)c2C)cc1OC,-16%,-3%,-5%,3%,-11%,-7%
CCOC(=O)c1ccc(-c2cc(C)no2)[nH]1,?,0%,3%,0%,-23%,?
O=C(CNC(=O)c1ccc2n[nH]nc2c1)OC(C(=O)Nc1cc(C(F)(F)F)ccc1Cl)c1ccccc1 (centres undefined),/,0%,/,/,/,/
Cc1cc(C)c(Cn2c3ccccc3c3cnn(CC(=O)NCc4ccccn4)c(=O)c32)c(C)c1,23µM*,0%,-8%,-8%,9%,21µM*
Cc1cc(N2CCCCC2C)nc(-c2ccccc2O)n1 (centres undefined),21µM*,-4%,0%,-15%,3%,23µM*
O=C(CCn1c2c(c3ccccc31)CCCC2)NNC(=O)c1ccccc1[N+](=O)[O-],7.3µM*,4%,0%,-2%,-23%,?
CC(=NNc1ccc([N+](=O)[O-])cn1)c1ccc(N)cc1,?,/,-7%,/,-10%,?
O=c1cc(CSc2nc(NCc3ccccc3)c3ccccc3n2)nc2ccc(Cl)cn12,12µM*,5%,-3%,-2%,-6%,16µM*
Cc1cccc(OCc2nnc(SCC(=O)N3CCCC3)o2)c1,-4%,/,-21%,1%,6%,4%
COc1cccc(Nc2nc(C(C)N)cs2)n1 (centres undefined),?,/,-9%,/,/,13µM*
O=C(Cn1nc(CNc2ccc(Br)cc2)[n+]2c1CCCCC2)c1ccc([N+](=O)[O-])cc1,12µM*,3%,-16%,0%,-18%,6.5µM*
CCS(=O)(=O)N1CCc2cc(C(=O)N3CCN(c4ccccc4)CC3)ccc21,15µM*,6%,/,-3%,10%,16µM*
COc1ccc(C(O)c2nc(-c3ccc(F)c(Cl)c3)cs2)cc1 (centres undefined),?,/,-2%,/,/,?
CCCCN(C(=O)c1cccc(S(=O)(=O)N2CCN(Cc3ccccc3)CC2)c1)c1ccccc1,16µM*,-17%,-8%,-26%,-10%,?
Cc1ccc(Cn2c(=N)c(C(=O)NCC3CCCO3)cc3c(=O)n4cccc(C)c4nc32)cc1 (centres undefined),9.2µM*,5%,-11%,0%,5%,7.3µM*
Cc1ccc(N2CC(C(=O)Nc3cccc(S(=O)(=O)N4CCOCC4)c3)CC2=O)cc1 (centres undefined),-22%,/,-1%,/,/,-14%
COC(=O)C/C=C\[C@@H](C)[C@@H](CO)NS(=O)(=O)c1ccc(C)cc1,/,5%[21 µM],/,/,/,/
Cc1onc(-c2c(Cl)cccc2Cl)c1NC(=O)N1CCSCC1,1%,1%,5%,-3%,-3%,16%
CN(C)S(=O)(=O)n1cc(/C=C(\NC(=O)c2ccccc2)C(=O)NCCCn2ccnc2)c2ccccc21,-27%,8%,-9%,2%,7%,-21%
Cn1c(N)c(C(=O)CSc2nn(-c3ccc(F)cc3)c(=S)s2)c(=O)n(C)c1=O,23µM*,-4%,-15%,-12%,25%,21µM*
Cc1cc2[nH]c3ccccc3c2c(C)n1,16µM*,0%,-17%,-2%,-3%,?
O=C(CSc1nnc(C2CC2)n1Cc1ccccc1)N1CCNC1=O,3%,-1%,3%,-7%,9%,4%
